From PubChem BioAssay AID651599 (National Center for Advancing Translational Sciences (NCATS), 2012)
Records with an inconclusive call do not appear. The source made the active and inactive calls. Calls come from the whole dose curve; as a rule, active = well fitted inhibition curve with a large enough effect; inconclusive = small, poorly fitted or top-dose-only effect; inactive = no such curve, though single readings can be large or run the other way.

These compounds were tested against Tumor susceptibility gene 101 protein (Homo sapiens) (UniProt Q99816) (assay: qHTS Assay for Iinhibitors of HIV-1 Budding by Blocking the Interaction of PTAP/TSG101: Hit Validation in TR assay). Details: Tsg101 binding domain + Texas Red-labeled PTAP peptide, fluorescence polarization, 20 min; series mostly up to 57.5 µM.
In short: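 Fluorescence polarization: Tsg101 binding domain (10 uM final) with Texas Red-labelled PTAP peptide (50 nM final) in HEPES pH 7.5, 0.15 M NaCl, Tween 20, EDTA, TCEP; 20 min binding at room temperature after compound addition.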

Chain of Tumor susceptibility gene 101 protein (Homo sapiens) (Q99816 whole entry, looked up, the tested form may be a part): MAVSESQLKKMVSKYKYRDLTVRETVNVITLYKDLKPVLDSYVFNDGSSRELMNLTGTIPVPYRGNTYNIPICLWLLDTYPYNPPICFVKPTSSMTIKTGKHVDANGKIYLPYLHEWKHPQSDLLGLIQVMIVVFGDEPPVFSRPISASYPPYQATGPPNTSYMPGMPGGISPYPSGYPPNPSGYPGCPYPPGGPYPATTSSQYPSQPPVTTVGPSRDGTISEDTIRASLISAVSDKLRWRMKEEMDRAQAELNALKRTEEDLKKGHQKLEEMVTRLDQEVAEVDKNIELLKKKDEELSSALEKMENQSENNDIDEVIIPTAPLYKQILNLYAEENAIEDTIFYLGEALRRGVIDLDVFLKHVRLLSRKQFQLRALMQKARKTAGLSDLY

Potency, inactive:
CC(C)(C)c1cc[n+](-c2[nH]c(=O)sc2/C=N/NC(=O)c2ccccc2[O-])cc1
O=C1C=CC(=O)c2c(O)c(CO)c(CO)c(O)c21
COc1cccc2c1C(=O)c1c(O)c3c(c(O)c1C2=O)CC(O)(C(C)=O)CC3OC1CC(N(C)C)C(O)C(C)O1 (centres undefined)
O=C(C1=NN(c2ccccc2)C2C(=O)N(c3ccccc3)C(=O)C12)c1ccccc1 (centres undefined)
CCOC(=O)c1cc2n(c1N)-c1ccccc1C2=O
O=C(Nc1nc2c(s1)CN(Cc1ccccc1)CC2)c1cccc(S(=O)(=O)N2CCc3ccccc32)c1
CCc1ccc[n+](-c2[nH]c(=O)sc2/C=N/NC([S-])=Nc2ccccc2)c1
O=C(OCCN1C(=O)c2cccc3c(N4CCOCC4)ccc(c23)C1=O)c1ccc(Cl)cc1Cl
N#Cc1cccc(NC(=O)CSc2ccc3c4c(cccc24)C(=O)c2ccccc2-3)c1
O=C1Nc2ccc(F)cc2C12Nc1ccccc1-c1nnc(SCc3ccccc3F)nc1O2 (centres undefined)
COc1ccccc1N1C(=O)C2C(C(=O)c3ccccc3)=NN(c3ccc(C)cc3)C2C1=O (centres undefined)
CCN(CC)c1ccc2cc(S(=O)(=O)c3ccc(C)cc3)c(=O)oc2c1
CC1=CC(=C(C#N)c2nc3ccccc3s2)C=C(C)N1CC1CCCO1 (centres undefined)
CN1CCc2c(sc3c2C(=O)NC(c2ccco2)N3)C1 (centres undefined)
Cc1cc[n+](-c2[nH]c(=O)sc2/C=N/NC([S-])=Nc2ccccc2)cc1
CCN(CC)c1ccc2cc(-c3nc(-c4ccc(OC)cc4)cs3)c(=O)oc2c1
O=c1[nH]c(=O)n(-c2cc(Br)c(O)c(Br)c2)cc1Br
O=C1c2ccccc2S(=O)(=O)c2cc(N3CCN(C(=O)c4ccccc4)CC3)ccc21
Cc1c2ccccc2nc2c(F)c(NCCO)c(F)c(F)c12
Cn1c(=O)c(Nc2ccc(O)cc2)c2c3c(cccc31)C(=O)c1ccccc1-2
Nc1ccc2nc3c(=O)n(C4CCCCC4)c(=O)[nH]c3nc2c1
Oc1[nH]c2ccccc2c1N=Nc1ccccc1
CCN1CCc2c(sc(NC(=O)Nc3ccc(Cl)c(Cl)c3)c2C(N)=O)C1
CCN(CC)CCCNc1ccc2ncn3c4ccc(O)cc4c(=O)c1c23
O=c1oc2ccccc2cc1-c1nc(-c2cccs2)cs1
C/C(O)=c1/ccc2cccc3nc(C)nc1c23
CC(=O)N1c2ccccc2C(=O)C1N1CCCCC1 (centres undefined)
Cc1cc2c(cc1C)NC(c1c(C)n(C)n(-c3ccccc3)c1=O)C1=C(CC(C)(C)CC1=O)N2 (centres undefined)
Nc1ccc2c3c(cccc13)C(=O)N(c1ccccc1)C2=O
CN1CCC2(CC1)C1CN(C)CC=C1C(C#N)=C(N)C2(C#N)C#N (centres undefined)
CCN(CC)c1ccc(/C=c2\sc3nc4ccccc4n3c2=O)c(O)c1
CCCCOC(=O)c1ccc(NC(=O)/C(C#N)=C/c2ccc(-c3ccccc3)o2)cc1
O=C1/C(=N\S(=O)(=O)c2cccs2)C([n+]2cccc(Cc3ccccc3)c2)=C([O-])c2ccccc21
COc1cc(-c2cc(-c3ccc(N)cc3)[nH]c(=O)c2C#N)cc(OC)c1OC
CCC(=O)Nc1ccc(NC(=O)C23CC4CC(CC(C4)C2)C3)cn1
Cc1oc2cc(O)ccc2c(=O)c1-c1nncn1-c1ccccc1
O=C1Nc2ccccc2/C1=C/c1cnc(-c2ccccc2)[nH]1
COc1ccc2nc(N3CCCC3)c(C#N)cc2c1
Cc1ccc(N=Cc2c(O)n(-c3nccs3)c(=O)c3ccccc23)c(C)c1
